# Laboratory results from PubChem BioAssay AID1159580 (chemical genetic matrix, 2015).
# About 2,000 (36%) of roughly 5,500 compounds were called active. About 18% were inconclusive and are not listed. This is one part of the list. Values without a mark were called inactive. Cut-off read from the data, not from the text of the source: active = normalized growth mostly below about 0.91 (no sharp cut-off); inconclusive = no clear call, values can overlap the other calls; inactive = mostly above about 0.92.
# Experiment: chemical genetic growth profiling, strain panel (AID 1159580);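 note: tested at 20 µM; growth read once vehicle control cultures reached saturation at 30 °C; 1 = growth at the plate median or of vehicle wells; lower values mean less growth of the strain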
# Conditions: S. cerevisiae deletion strains, growth OD
compound,measurement,setting,value
O=C1c2ccccc2O[C@@H](c2ccccc2)[C@@H]1NC1CCCCC1,normalized growth,"locus YAR019C, strain CDC15, hits give low values",0.904
same,normalized growth,"locus YBL105C, strain PKC1, hits give low values",0.909
same,normalized growth,"locus YBR135W, strain CKS1, hits give low values",0.914
same,normalized growth,"locus YBR136W, strain MEC1, hits give low values",0.916
same,normalized growth,"locus YBR160W, strain CDC28, hits give low values",0.927
same,normalized growth,"locus YDL017W, strain CDC7, hits give low values",0.914
same,normalized growth,"locus YDL028C, strain MPS1, hits give low values",0.913
same,normalized growth,"locus YDL101C, strain DUN1, hits give low values",0.898 (active)
same,normalized growth,"locus YDL108W, strain KIN28, hits give low values",0.924
same,normalized growth,"locus YDL132W, strain cdc53, hits give low values",0.887 (active)
same,normalized growth,"locus YDL214C, strain PRR2, hits give low values",0.883
same,normalized growth,"locus YDR052C, strain DBF4, hits give low values",0.907 (active)
same,normalized growth,"locus YDR054C, strain cdc34, hits give low values",0.872 (active)
same,normalized growth,"locus YDR226W, strain ADK1, hits give low values",0.898
same,normalized growth,"locus YDR477W, strain SNF1, hits give low values",0.87
same,normalized growth,"locus YER123W, strain YCK3, hits give low values",0.843
same,normalized growth,"locus YER133W, strain GLC7, hits give low values",0.841
same,normalized growth,"locus YFL009W, strain cdc4, hits give low values",0.884 (active)
same,normalized growth,"locus YFL029C, strain CAK1, hits give low values",0.91
same,normalized growth,"locus YFR003C, strain YPI1, hits give low values",0.915
same,normalized growth,"locus YFR019W, strain FAB1, hits give low values",0.889
same,normalized growth,"locus YFR028C, strain CDC14, hits give low values",0.888 (active)
same,normalized growth,"locus YGR040W, strain KSS1, hits give low values",0.866
same,normalized growth,"locus YGR052W, strain FMP48, hits give low values",0.885
same,normalized growth,"locus YGR092W, strain DBF2, hits give low values",0.871
same,normalized growth,"locus YHR030C, strain SLT2, hits give low values",0.697 (active)
same,normalized growth,"locus YHR079C, strain IRE1, hits give low values",0.852
same,normalized growth,"locus YHR082C, strain KSP1, hits give low values",0.933
same,normalized growth,"locus YHR205W, strain SCH9, hits give low values",0.898
same,normalized growth,"locus YIL147C, strain SLN1, hits give low values",0.909
same,normalized growth,"locus YJL095W, strain BCK1, hits give low values",0.792
same,normalized growth,"locus YJL128C, strain PBS2, hits give low values",0.872
same,normalized growth,"locus YJL157C, strain FAR1, hits give low values",0.849
same,normalized growth,"locus YJR016C, strain ILV3, hits give low values",0.898 (active)
same,normalized growth,"locus YJR066W, strain TOR1 (second series), hits give low values",0.771
same,normalized growth,"locus YJR066W, strain TOR1, hits give low values",0.888
same,normalized growth,"locus YKL048C, strain ELM1, hits give low values",0.901
same,normalized growth,"locus YKL067W, strain YNK1, hits give low values",0.903
same,normalized growth,"locus YKL101W, strain HSL1, hits give low values",0.906
same,normalized growth,"locus YKL193C, strain SDS22, hits give low values",0.902
same,normalized growth,"locus YKL203C, strain TOR2, hits give low values",0.922
same,normalized growth,"locus YLR113W, strain HOG1, hits give low values",0.747 (active)
same,normalized growth,"locus YLR133W, strain CKI1, hits give low values",0.897
same,normalized growth,"locus YLR403W, strain SFP1, hits give low values",0.849
same,normalized growth,"locus YML070W, strain DAK1, hits give low values",0.871
same,normalized growth,"locus YMR001C, strain CDC5, hits give low values",0.901
same,normalized growth,"locus YMR205C, strain PFK2 (second series), hits give low values",0.878
same,normalized growth,"locus YMR277W, strain FCP1, hits give low values",0.905
same,normalized growth,"locus YNL006W, strain LST8, hits give low values",0.906 (active)
same,normalized growth,"locus YNL020C, strain ARK1, hits give low values",0.901
same,normalized growth,"locus YNL161W, strain CBK1, hits give low values",0.9
same,normalized growth,"locus YNL183C, strain NPR1, hits give low values",0.941
same,normalized growth,"locus YNL207W, strain RIO2, hits give low values",0.898
same,normalized growth,"locus YNL222W, strain SSU72, hits give low values",0.919
same,normalized growth,"locus YNL307C, strain MCK1 (second series), hits give low values",0.904
same,normalized growth,"locus YOL078W, strain AVO1, hits give low values",0.9
same,normalized growth,"locus YOL136C, strain PFK27, hits give low values",0.887
same,normalized growth,"locus YOR061W, strain CKA2, hits give low values",0.867
same,normalized growth,"locus YOR119C, strain RIO1, hits give low values",0.945
same,normalized growth,"locus YOR231W, strain MKK1, hits give low values",0.874
same,normalized growth,"locus YOR329C, strain SCD5, hits give low values",0.909
same,normalized growth,"locus YPL031C, strain PHO85, hits give low values",0.867
same,normalized growth,"locus YPL153C, strain RAD53, hits give low values",0.864
same,normalized growth,"locus YPL204W, strain HRR25, hits give low values",0.843
same,normalized growth,"locus YPL209C, strain IPL1, hits give low values",0.917
same,normalized growth,"locus YPL256C, strain CLN2, hits give low values",0.858
same,normalized growth,"locus YPR025C, strain CCL1, hits give low values",0.914
same,normalized growth,"locus YPR106W, strain ISR1, hits give low values",0.91
same,normalized growth,"locus YPR111W, strain DBF20, hits give low values",0.92
same,normalized growth,"strain NNK1, hits give low values",0.905
same,normalized growth,"strain TSCII, hits give low values",0.881
